From PubChem BioAssay
The list is not random: actives were taken first. Their share in the collection is about 3.8%.
Ub-GFP proteasome – ubiquitin-GFP accumulation via proteasome inhibition. Ubiquitin-GFP reporter cells, proteasome inhibition, GFP fluorescence; response scale: untreated = 0%, 10 µM MG-132 = 100%. Potency, µM (titrated, usually from 45.9 µM), for inactives: at the top dose activation (GFP accumulation), usual class: activators. 67,000 tested, under 10 active. AID 526; active = well fitted activation curve with a large enough effect, not every such curve was filed as active; inconclusive = small, poorly fitted or top-dose-only effect, or another doubt; inactive = no such curve, though single readings can be large or run the other way; note: potency is the fitted concentration of half-maximal effect
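U2OS Ub(G76V)-GFP reporter; O/N plating, 0.5% FBS; cpd 46 uM–2.9 nM, 4 h, 37 °C; GFP+ cell count, 488/515 nm; norm. to basal vs 10 uM MG-132; CRC fit.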
GFP derepression – derepresses silenced GFP locus in mouse C127i cells; Potency, µM (top dose mostly 46.1 µM), inactives show at the top dose GFP derepression (activation); 68,000 tested, 0.09% active; mouse C127i GFP locus derepression, cytometry, 30 h; note: % of control where 0% means no effect
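Read-out is the number of GFP-positive cells, scored as fluorescent objects 20 to 120 um wide, reflecting derepression of a silenced CMV-GFP reporter in murine C127i cells after 30 h compound exposure at 37 C.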
TSHR ag – activates the human thyroid stimulating hormone receptor. P16473. HEK293-CNG-TSHR cells (CNG channel as cAMP sensor), membrane potential dye, cAMP. Potency, µM (series often up to 57.1 µM), for the others: top-dose activation, actives largely listed as activators. 73,000 tested, 0.48% active; active = well fitted activation curve with a large enough effect in the main read-out, with a control signal flat, not every such curve was filed as active; inconclusive = small, poorly fitted or top-dose-only effect, or a change in a side signal; inactive = no such curve, though single readings can be large or run the other way; % of control where 0% means no effect;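 note: the control signal comes from parental cells without the receptor; potency is the fitted concentration of half-maximal effect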
Target sequence (P16473 whole entry, looked up): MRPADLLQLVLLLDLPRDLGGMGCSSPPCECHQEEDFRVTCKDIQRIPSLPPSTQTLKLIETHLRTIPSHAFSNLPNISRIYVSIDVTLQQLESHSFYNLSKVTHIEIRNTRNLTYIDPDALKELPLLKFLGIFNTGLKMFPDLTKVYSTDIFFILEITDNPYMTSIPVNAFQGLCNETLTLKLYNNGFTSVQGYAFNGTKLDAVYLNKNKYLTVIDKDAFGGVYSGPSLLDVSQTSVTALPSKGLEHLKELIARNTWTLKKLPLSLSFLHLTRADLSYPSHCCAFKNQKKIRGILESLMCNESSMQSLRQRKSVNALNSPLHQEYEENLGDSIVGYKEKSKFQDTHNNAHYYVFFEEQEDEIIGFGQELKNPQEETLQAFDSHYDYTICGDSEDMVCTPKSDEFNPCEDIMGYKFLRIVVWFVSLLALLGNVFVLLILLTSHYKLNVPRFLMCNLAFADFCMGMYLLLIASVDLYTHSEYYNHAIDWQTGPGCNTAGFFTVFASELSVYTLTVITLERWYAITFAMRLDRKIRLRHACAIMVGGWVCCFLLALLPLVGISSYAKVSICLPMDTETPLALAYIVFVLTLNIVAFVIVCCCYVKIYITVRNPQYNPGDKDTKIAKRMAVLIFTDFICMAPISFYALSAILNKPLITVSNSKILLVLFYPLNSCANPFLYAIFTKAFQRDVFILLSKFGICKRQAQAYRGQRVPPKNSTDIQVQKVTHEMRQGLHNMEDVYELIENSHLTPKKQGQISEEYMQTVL
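HEK 293 cells stably expressing TSHR and a cAMP-gated CNG channel; parental CNG-only cells as counterscreen. Cells preloaded 60 min with membrane potential dye plus 100 uM RO 20-1724, then compound 30 min; fluorescence read at 590 nm.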
HEK293 cAMP ctrl – raises cAMP in parental HEK293 cells, TSHR agonist counter-screen; parental HEK293 CNG cAMP sensor, membrane potential fluorescence; Potency, µM (top dose mostly 57.1 µM), without a hit: top-dose activation, most hits filed as activators; 73,000 tested, 2.5% active; note: potency is the fitted concentration of half-maximal effect; % of control where 0% means no effect; nearly all actives have a fitted effect of over 55% in size
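Parental HEK 293 cells stably expressing a cAMP-gated CNG channel were loaded with membrane potential dye containing 100 uM RO 20-1724 for 60 min. Compound added for 30 min; depolarization read as fluorescence intensity at 590 nm.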
HBB splice mod – alters splicing of the hemoglobin beta chain; 65,000 tested, 0.06% active; Potency, µM (top dose mostly 46.1 µM), inactives show at the top dose activation, most hits filed as activators; HBB splicing reporter cell assay, activation; EGFP reporter with mutant IVS2-654 intron; response scale: normalised to 500 nM splice-correcting PNA; note: potency is the fitted concentration of half-maximal effect; 0% is about no effect
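HeLa cells stably expressing EGFP interrupted by mutant beta-globin intron 2 (IVS2-654), 500/well in 2% FCS. Treated with compound for 2 days at 37C. Splicing correction scored as total well GFP intensity (488 nm excitation, 500-520 nm emission); 500 nM antisense PNA served as control.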
ERK AVP block – vasopressin-driven ERK pathway inhibition; HEK293-V1b, vasopressin-stimulated pERK AlphaScreen; Potency, µM (titrated, usually from 57.5 µM), inactives show at the highest dose activity, negative = inhibition, actives largely listed as inhibitors; 72,000 tested, 0.99% active; note: potency is the fitted concentration of half-maximal effect; % is set by controls: 0 for no effect and ±100 for the full control effect; nearly all actives have a fitted effect of over 55% in size
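qHTS, compounds titrated on V1b-expressing HEK293 cells. Preincubation 30 min at 37C, vasopressin 25 nM for 5 min, lysis 10 min, bead incubation 5 hr at room temperature.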
An asterisk follows results filed as active; ? = inconclusive; / = not tested or not shown; ! = not confirmed by another sample; [ ] = dose if it differs, or a comment. Unless noted, calls come from the whole dose curve; as a rule, active = well fitted curve in the direction sought with a large enough effect; inconclusive = small, poorly fitted or top-dose-only effect, or another doubt; inactive = no such curve, though single readings can be large; an effect the other way counts as inactive or inconclusive.

SMILES	Ub-GFP proteasome	GFP derepression	TSHR ag	HEK293 cAMP ctrl	HBB splice mod	ERK AVP block
CN(C)C(=O)c1ccc(-c2ccc3ncnc(NCc4ccccc4)c3c2)cc1	-2%	2%[9.22 µM]	7%	7%	0%	25µM*
COC(=O)[C@@]1(Cc2ccccc2)[C@H]2c3cc(C(=O)N4CCCC4)n(Cc4cc(F)cc5c4OCOC5)c3C[C@H]2CN1C(=O)c1ccccc1	/	/	?	2.5µM*	-1%	-6%
COc1ccc2cc(CN(Cc3ccco3)C(c3nnnn3C3CCCCC3)C(C)C)c(=O)[nH]c2c1 (stereo not given)	-2%	9%	?	?	/	-9%
Cc1ccc(-c2nnc3c4ccccc4c(C)nn23)cc1S(=O)(=O)N1CCN(C)CC1	0%	0%	?	?	0%[57.5 µM]	-24%
C=CCc1cccc(C2C(C)CCC3C(=O)N4C(CCC(C)C4c4cccc(CC=C)c4)C(=O)N32)c1 (stereo not given)	/	/	10%[11.4 µM]	24%[11.4 µM]	1%[9.22 µM]	10%[11.5 µM]
N#Cc1c(/N=C/c2cccs2)sc2c1CCCCC2	1%	4%	22%	4%	2%[57.5 µM]	16µM*
CCOC(=O)c1ccccc1NC(=O)C1COc2ccccc2O1 (stereo not given)	4%	2%	?	25µM*	1%	12%
c1ccc(CCc2nn3c(Cn4cnc5ccccc54)nnc3s2)cc1	16%	3%	?	?	-1%	-16%
COc1ccc(CCNc2oc(COc3ccc(Br)cc3)nc2C#N)cc1OC	-9%	2%	?	?	-1%	20µM*
CCCCC[C@H](O)/C=C\[C@H]1[C@H](C/C=C\CCCC(=O)O)[C@@H](O)C[C@H]1O (tested in a mixture with another compound)	-2%[20.5 µM]	3%[20.6 µM]	?	13µM*	-1%[20.6 µM]	?
CCc1c(C)nc(SCC(=O)c2ccc(C)c(C)c2)[nH]c1=O	-1%	0%	?	25µM*	-1%	-3%
O=C(O)CCSC1=NCCN1	1%[9.17 µM]	0%[9.22 µM]	4%[11.4 µM]	3%[11.4 µM]	5%[9.22 µM]	0%[11.5 µM]
CC(C)C[C@@H](CC(=O)N[C@@H](CCC(=O)O)CC(=O)O)NC(=O)[C@@H]1CNCC[C@H]1NC(=O)C[C@H](CCCN)NC(=O)C[C@H](Cc1c[nH]c2ccccc12)NC(=O)[C@@H]1CNCC[C@H]1N	/	/	?	?	0%	/
CCCC[C@@H]1C[C@H]1C(NC(=O)c1ccccc1)c1ccccc1C(F)(F)F (stereo not given in full)	/	/	?	?	2%	-6%
CC(C)C(NC(=O)C(Cc1ccc(O)cc1)NC(=O)C(NC(=O)C(F)(F)F)C(C)C)C(=O)O (stereo not given)	/	/	/	/	/	-13%
O=C(Oc1ccccc1)N1CCC2(CCCN(c3ncccn3)C2)CC1	0%	7%[9.22 µM]	?	20µM*	1%	21%
Clc1ccc(OCc2nn3c(-c4ccco4)nnc3s2)cc1	0%	7%	?	?	-2%[0.369 µM]	-12%
C[C@@H]1C[C@H](OC(=O)[C@@H](O)c2ccccc2)CC(C)(C)N1C	-7%[20.5 µM]	-1%[20.6 µM]	-10%[25.6 µM]	20%[25.6 µM]	1%[20.6 µM]	-3%[25.7 µM]
O=C(OCCN(C1=NS(=O)(=O)c2ccccc21)c1ccc(Cl)cc1)c1ccco1	-1%	0%	?	16µM*	-6%	-11%
Fc1ccccc1COc1cccc(/C=N/n2cnnc2)c1	-9%	-2%	?	32µM*	-4%	-27%
Cc1noc(C)c1C(=O)N1CCC2(CC1)CN(c1cccc(-c3ccccc3)c1)C2	4%	-2%[9.22 µM]	5%	-6%	2%	?
Cc1ccc(-n2nc(C)c(C3C(C#N)=C(N)OC4=C3C(=O)CC(C)(C)C4)c2Cl)cc1 (stereo not given)	1%	-2%	?	25µM*	/	13%
CCN(CC)S(=O)(=O)c1cccc(-c2nnc(SCCOc3ccc(Cl)cc3)o2)c1	-3%	3%	?	?	-1%	-3%
C=CCOC(=O)C(C(=O)CC)C(NC(=O)OC)c1ccc(F)cc1 (stereo not given)	/	/	7%[11.4 µM]	3%[11.4 µM]	4%[9.22 µM]	5%[11.5 µM]
CCCC(=O)Nc1ccc(N2CCN(C(=O)CCC)CC2)cc1	-3%	-2%	-3%	-8%	/	2%
SMILES	Ub-GFP proteasome	GFP derepression	TSHR ag	HEK293 cAMP ctrl	HBB splice mod	ERK AVP block
COCCn1c(=O)c(CCc2ccccc2)nc2cnc(N(C)C)nc21	-1%	0%[9.22 µM]	?	?	1%	5%
O=C1C(SCCO)=C(SCCO)C(=O)c2ccccc21	15%	1%	?	25µM*!	2%	16µM*
Cc1ccc(-c2noc(COc3ccccc3C)n2)cc1	11%	8%	?	25µM*	-4%	86%
CCn1c(=S)sc2c(=O)n(-c3ccccc3)c(SC)nc21	/	-4%	?	25µM*	-2%[0.369 µM]	?
CN(C)CCCc1c2ccccc2nc2ccc(Cl)cc12	-2%[9.17 µM]	7%[9.22 µM]	12%[11.4 µM]	-4%[11.4 µM]	3%[9.22 µM]	9%[11.5 µM]
Cc1ccc(OCC(O)Cn2c(=N)n(CCN3CCOCC3)c3ccccc32)cc1 (stereo not given)	-4%	3%	?	20µM*	0%[57.5 µM]	?
Cc1ccc(S(=O)(=O)N[C@H](CN)C(=O)O)cc1	-14%[9.17 µM]	-3%[9.22 µM]	0%[11.4 µM]	10%[11.4 µM]	2%[9.22 µM]	1%[11.5 µM]
CS(=O)(=O)N1CCC2(CC1)CN(c1ncccn1)C2	-5%	2%[9.22 µM]	0%	-3%	5%	-7%
COC(=O)[C@@]1(Cc2ccc(F)cc2)[C@H]2c3cc(C(=O)N(C)C)n(Cc4ccsc4Br)c3C[C@H]2CN1C(=O)c1ccccc1	/	/	?	4µM*	0%	10%
CCC(C)(C)n1nnnc1CN(Cc1cc2cc(OC)ccc2[nH]c1=O)C1CCCC1	4%	0%	?	20µM*	-3%	2%
Cc1csc(NC(=O)CSCC(=O)Nc2ccccc2)n1	-13%	0%	?	?	-1%	32µM*
CCCCCCCCCC(=O)N[C@@H](CN1CCOCC1)[C@@H](O)c1ccccc1	5%	-1%	11%	24%	0%	33%
Cc1ccc(-c2nnn(CC(=O)Nc3cccc4cccnc34)n2)o1	2%	1%	?	25µM*	/	-4%
Cc1c2cccc(Sc3ccccc3)c2c2c3c(cccc13)[S+](c1ccccc1)C2 (stereo not given)	-6%[9.17 µM]	9%[9.22 µM]	2%[11.4 µM]	10%[11.4 µM]	1%[9.22 µM]	2%[11.5 µM]
CCCC(=O)OC(=O)CCC	/	/	-10%	0%	0%	7%
COc1ccc(S(=O)(=O)N(CC(=O)Nc2ccc3c(c2)OCO3)c2ccccc2OC)cc1	6%	2%	6.3µM*	27%	2%	-6%
Cc1noc(C)c1-c1ccc2ncnc(NCc3cccnc3)c2c1	0%	0%[9.22 µM]	6%	2%	-1%	-1%
